In the library only some 6.1% were active in any assay of this set; here they are far more common.
HepG2 viability: HepG2 cytotoxicity, counter-screen for TGF-b inhibitors. HepG2 CAGA-GFP viability, ATP luminescence, 18 h. Potency, µM (series often up to 46.1 µM), most hits filed as cytotoxic. 0.76% of 410,000 active. AID 588856
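HepG2 CAGA-GFP cells (1000/well, DMEM with 1% FBS) received compound, then TGF-beta at 500 pg/mL final, and were incubated 18 hours at 37 degrees C. Viability was read by CellTiter-Glo luminescence. Media-only wells were set as complete cell-killing and DMSO as no toxicity.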
ATXN2 expr inh: ATXN2 expression inhibition; AID 1745845; HEK-293 ATXN2-luciferase reporter, luminescence, 24 h; Potency, µM (doses to about 57 µM), hits mostly inhibitors; 0.72% of 360,000 active; further: nearly all actives have a fitted effect of over 55% in size
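ATXN2-luciferase reporter cells (luciferase flanked by upstream and downstream ATXN2 gene portions) were treated 24 h at 37 °C with compounds at up to 57 uM. SteadyGlo luminescence gave expression; GF-AFC fluorescence gave viability.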
ATXN viability: viability counter-screen for ATXN expression inhibitors; S2 cells (HEK-293 line with an ATXN2-luciferase reporter) viability, CellTiter-Fluor protease fluorescence, 24 h; Potency, µM (doses to about 56.7 µM), usual class: cytotoxic; 0.49% of 400,000 active; AID 651635; further: nearly all actives have a fitted effect of over 40% in size
VP16 counter: inhibits Gal4-VP16 luciferase reporter, ROR gamma counter-screen; AID 2546; Potency, µM (highest dose often 53.6 µM), usual class: inhibitors; Drosophila S2 Gal4-VP16 UAS-luciferase, luminescence, 20 h; 3.5% of 310,000 active;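 further: Gal4-VP16 expression switched on by copper sulfate through the metallothionein promoter; nearly all actives have a fitted effect of over 50% in size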
RORgamma inh: inhibitors of mouse ROR gamma transcriptional activity. Drosophila S2 Gal4-RORgamma UAS-luciferase reporter, 20 h. AID 2551. 5.4% of 310,000 active. Potency, µM (series often up to 53.6 µM), usual class: inhibitors. P51450; further: nearly all actives have a fitted effect of over 60% in size
Target sequence (P51450 whole entry, looked up, the tested form may be a part): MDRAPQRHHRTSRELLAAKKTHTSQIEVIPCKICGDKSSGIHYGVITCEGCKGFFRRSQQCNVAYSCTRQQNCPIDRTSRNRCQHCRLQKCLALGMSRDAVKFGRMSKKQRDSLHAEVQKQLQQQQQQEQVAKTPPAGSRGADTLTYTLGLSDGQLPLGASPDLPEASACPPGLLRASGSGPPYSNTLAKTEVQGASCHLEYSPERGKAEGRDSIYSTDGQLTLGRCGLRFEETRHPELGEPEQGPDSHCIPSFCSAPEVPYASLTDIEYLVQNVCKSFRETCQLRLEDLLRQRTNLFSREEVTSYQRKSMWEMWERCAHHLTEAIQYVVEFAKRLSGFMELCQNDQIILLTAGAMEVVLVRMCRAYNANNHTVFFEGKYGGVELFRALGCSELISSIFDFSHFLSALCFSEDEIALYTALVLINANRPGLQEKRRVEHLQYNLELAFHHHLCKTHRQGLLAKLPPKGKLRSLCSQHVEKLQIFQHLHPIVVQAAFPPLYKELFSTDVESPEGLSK
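Compounds are pin-transferred onto Drosophila Schneider cells expressing a copper-inducible Gal4–ROR gamma transactivation domain fusion. After 1 hr, copper sulfate is added to 700 uM final; luciferase is read 20 hr later.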
TGFb SMAD3 inh: blocks TGF-b signaling | HepG2 CAGA-GFP TGF-b/SMAD3 reporter, GFP fluorescence, 18 h; TGF-beta stimulated, 500 pg/mL final | Potency, µM (highest dose often 46.1 µM), most hits filed as inhibitors | 1.2% of 410,000 active | AID 588855; further: nearly all actives have a fitted effect of over 65% in size
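Using HEPG2 CAGA-GFP reporter cells at 1000 cells/well, we pinned test compounds, stimulated with recombinant TGF-beta (500 pg/mL final) and measured total well GFP after 18 h.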
Numbers stand for hits; - = inactive; ? = inconclusive; . = not tested or not shown; [ ] = remark or other dose. The call rests on the fitted dose curve; in most records, active means well fitted curve in the direction sought with a large enough effect; inconclusive means small, poorly fitted or top-dose-only effect, or another doubt; inactive means no such curve, though single readings can be large; an effect the other way counts as inactive or inconclusive.

SMILES	HepG2 viability	ATXN2 expr inh	ATXN viability	VP16 counter	RORgamma inh	TGFb SMAD3 inh
COc1ccc(NC(=O)C(CC(C)C)NS(=O)(=O)c2ccc3c(c2)oc(=O)n3C)cc1Cl (configuration not stated)	-	-	-	.	.	-
COc1ccc(-c2nc3ccccc3s2)cc1NC(=O)c1ccccc1OC	-	-	-	.	.	-
O=C(COc1ccc2ccccc2c1)Nc1ccc(Br)cc1C(=O)O	-	-	-	?	-	-
CC(=O)Nc1nc2ccccc2n1Cc1ccc(Cl)cc1	-	17.8µM	25.1µM	1.58µM	1.12µM	?
Cc1cccc(NS(=O)(=O)c2ccc3c(c2)C(C)(C)C(=O)N3C)c1	-	.	.	.	.	-
O=C(N/N=C/c1ccc(-c2ccccc2Cl)o1)c1ccccc1	-	-	-	7.94µM	3.55µM	-
CCOC(=O)c1c(NC(=O)C(C)Sc2cn(CCNC(=O)c3ccccc3OC)c3ccccc23)sc2c1CCC2 (configuration not stated)	-	-	-	.	.	?
CC(C)C[C@H](NC(=O)[C@H](Cc1c[nH]c2ccccc12)NC(=O)[C@H](CCCCN)NC(=O)CNC(=O)[C@H](CC(C)C)NC(=O)[C@H](CO)NC(=O)[C@@H](N)Cc1cnc[nH]1)C(=O)NCC(=O)N[C@@H](Cc1cnc[nH]1)C(=O)N1CCC[C@H]1C(=O)N[C@@H](CC(=O)O)C(=O)N[C@@H](CCCCN)C(=O)N[C@@H](Cc1ccccc1)C(=O)O	.	.	.	-	-	.
COCCNc1nc(CSc2ccccc2)nc2sc(C)c(C)c12	-	-	-	?	11µM	-
Cc1cccc(/C=N/n2c(-c3cc(-c4ccccc4)n[nH]3)n[nH]c2=S)c1	-	-	-	?	7.94µM	?
CCC(=O)NC(=S)Nc1cccc(NC(=O)c2ccccc2)c1	-	-	-	?	5µM	-
O=c1c2ccccc2[nH]c(=S)n1CCN1CCCCC1	-	-	-	-	-	-
COc1ccc(Nc2oc(COc3ccccc3OC)nc2C#N)cc1	-	10µM	-	-	-	-
COC(=O)C(C(C)=O)C1=C/C(=N\S(=O)(=O)c2ccc(C)cc2)c2ccccc2C1=O (configuration not stated)	-	?	?	?	-	-
COc1c(-c2coc3cc4c(cc3c2=O)CC(O)C(C)(C)O4)ccc2c1C=CC(C)(C)O2 (configuration not stated)	.	.	.	-	1.1µM	.
COC(=O)c1ccc2c(=O)n(CCCCCC(=O)NCc3ccc(Cl)cc3)c(=O)[nH]c2c1	-	.	.	.	.	?
COc1ccc(S(=O)(=O)N(C)CC(=O)NC2CC2)cc1	18µM	-	-	-	-	-
Cc1cc(C(=O)N/N=C/c2ccc([N+](=O)[O-])s2)c2ccccc2n1	-	?	?	3.5µM	5.6µM	10µM
CCOc1ccccc1NC(=O)CSc1nc2ccccc2c2nc(CCn3cncc3C)nn12	-	-	28.2µM	.	.	?
O=C1c2cccc3cccc(c23)C(=O)N1CCN1CCN(C(=S)Nc2ccc(Cl)cc2)CC1	-	-	-	-	2.82µM	-
Cn1ccnc1SCC(=O)c1ccc2ccccc2c1	-	-	-	?	11µM	-
O=C(CCCSc1ccccc1)Nc1nc(-c2ccccn2)cs1	-	-	-	?	10µM	-
Cc1ccc(CNc2ccc3c(c2)ncn3C(C)(C)C)cc1	-	-	-	?	1.41µM	-
CC(=O)C1=C(C)NC(SCC(=O)c2ccccc2)=C(C#N)C1CC(C)C (configuration not stated)	-	-	-	?	11µM	-
CC[n+]1c(/C=C2/C=C(C)CC(C)C2)sc2ccccc21 (configuration not stated)	-	-	-	-	-	-
SMILES	HepG2 viability	ATXN2 expr inh	ATXN viability	VP16 counter	RORgamma inh	TGFb SMAD3 inh
COc1cc(OC)cc(C(=O)NCCC(c2ccccc2)c2ccccc2)c1	-	.	-	-	-	-
COc1cc2nc(SCc3ccc(Cl)cc3)n3nc(CCn4nc(C)cc4C)nc3c2cc1OC	-	-	-	.	.	?
CC(Nc1ccc(Cl)cc1)c1cc(Cl)ccc1O (configuration not stated)	-	-	-	13µM	?	?
COc1cccc2c1[C@@H]1CN(CCCCn3c(=O)[nH]c4c(sc5ncc(-c6ccccc6)nc54)c3=O)C[C@@H]1CO2	-	?	?	.	.	13µM
COc1ccc(C2NC(=S)NC3=C2CCc2cc(OC)ccc23)cc1 (configuration not stated)	-	-	?	?	0.56µM	-
Cc1nn(-c2cccc(C(F)(F)F)c2)c(=O)c2ccccc12	-	-	?	-	-	-
Fc1ccc(CNC(=S)NC2CCCC2)cc1	-	.	-	?	8.91µM	-
Cc1c(Cl)cccc1NC(=S)NCc1cccs1	-	-	-	7.1µM	4.5µM	-
Fc1ccc2nc(Nc3nc4cc5c(cc4s3)OCO5)sc2c1	-	-	-	?	8.91µM	?
COc1nc(C)ccc1-c1noc(-c2cccnc2)n1	-	-	-	-	14µM	-
COc1ccc(-c2nc3ccccc3s2)cc1NC(=O)c1cccc(F)c1	-	-	-	.	.	-
COC(=O)[C@@H]1CC[C@H](C)[C@@H](c2ccc(C)cc2)N1C(=O)c1ccc(/C=N\OCC[C@@H]2C=C[C@H](OC(C)=O)[C@H](COC(C)=O)O2)cc1	.	.	.	-[10 µM]	-[10 µM]	.
Fc1ccc(/C=C/c2nccc3ccccc23)cc1	-	.	.	.	.	-
Cc1cccc(Nc2nc(N)c([N+](=O)[O-])c(NCc3ccccc3)n2)c1	22µM	-	-	-	-	?
CCn1nc(C)c(/C=N/NC(=S)Nc2ccc(Cl)cc2Cl)c1C	-	-	-	6.3µM	1.8µM	?
COc1ccccc1-c1nnc(NC(=O)C(C)Sc2nncn2C)s1 (configuration not stated)	-	.	-	-	-	-
O=C(COc1ccc2ccccc2c1)Nc1ccncc1	-	-	-	13µM	?	-
COc1ccc(OC)c(NC(=O)c2cc(C3CC3)nc3c2c(C)nn3-c2ccc(C)cc2)c1	-	-	-	.	.	-
Cc1ccccc1OCc1n[nH]c(=S)n1Cc1ccccc1	-	-	-	?	3.5µM	-
CN1/C(=C\C(=O)c2cccc(S(=O)(=O)N3CCCCC3)c2)C(C)(C)c2ccccc21	-	.	.	-	?	-
CC(C)n1cnc2c(Nc3cccc(Cl)c3)nc(NCCCO)nc21	-	-	?	-	-	?
CN(C)c1ccc(C=Nc2cnc3ccccc3c2)cc1	-	.	.	.	.	-
O=C(CCN1C(=O)/C(=C/c2ccccc2Cl)SC1=S)NC1CCCC1	-	-	-	-	-	-
Cn1c(=O)c2cc(C(=O)NCCCN3CCN(c4ccc(F)cc4)CC3)sc2c2ccccc21	-	?	-	.	.	-
CC(C)C[C@H]1CNC(=S)N1C[C@H]1CCCN1C[C@H](Cc1ccccc1)N1C[C@H](Cc2ccc(O)cc2)N(CC2CCCCC2)C1=S	-	?	?	.	.	11µM
COC(=O)[C@H](COC(C)(C)C)NC(=O)O[C@@H]1C(=O)c2ccc(OC)cc2O[C@H]1c1ccc2c(c1)OCO2	.	.	.	-	-	.
COc1ccc(N2CC(NC(=O)c3ccc(Br)o3)CC2=O)cc1 (configuration not stated)	-	.	.	.	.	-
CCCCCCCCSc1nnc(/N=C/N(C)C)s1	-	-	-	-	-	-
O=C(CN1C(=O)C2(SCC(=O)N2c2cccc(Cl)c2)c2ccccc21)NCc1ccccc1 (configuration not stated)	-	-	-	.	.	-

Compound activity: PubChem BioAssay, National Center for Advancing Translational Sciences (NCATS)
